The record followed here is PubChem BioAssay.

Active and inactive are the calls of the source.

The nature of experiment [1]: E. coli DRC41 culture turbidity changes, primary screen, E. coli filamentation inducer project, strain DRC41, OD650, 48 h (AID 1152).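 Note: E. coli MC1000 strain DRC41 lacking acrAB efflux pump and sulA.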 Particulars: E. coli DRC41 (acrAB sulA), higher = more signal, called active from +8 up or from −8 down.
A short description of experiment [2]: small-molecule binders of probe aLefty1, primary screen, biochemical, small-molecule microarray, 635/667 nm fluorescence (AID 1153).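 Note: score merges spot fluorescence with signal-to-noise ratio from the scanned slide images.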 Particulars: higher = more signal.
Experiment [3] can be described thus: PSAC antagonists in infected red cells, primary screen, cell-based, P. falciparum Indochina, OD700, 1 h (AID 1154). Particulars: P. falciparum Indochina infected RBC osmotic lysis, higher = more signal, called active from +8 up or from −8 down.
Experiment [4] is described as follows: PSAC antagonists in infected red cells, primary screen, cell-based, P. falciparum Indochina, OD700, 2 h (AID 1155).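 Note: lysis reports solute entry through the parasite surface anion channel PSAC; channel blockers reduce lysis of infected cells.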 Particulars: P. falciparum Indochina infected erythrocytes, osmotic lysis OD700; higher = more signal, called active from +8 up or from −8 down.
Experiment [5] is described as follows: osmotic lysis modulators in infected erythrocytes, primary screen, PSAC antagonist project, cell-based, P. falciparum Indochina, OD700, 3 h (AID 1156). Particulars: higher = more signal, called active from +8 up or from −8 down.
Experiment [6] in a line: PSAC antagonists in infected red cells, primary screen, cell-based, P. falciparum Indochina, OD700, 18 h (AID 1157). Particulars: P. falciparum Indochina infected erythrocytes, osmotic lysis OD700, 18 h; higher = more signal, called active from +8 up or from −8 down.
Experiment [7] can be described thus: modulators of S6 phosphorylation in cells, primary screen, cell-based, A549, cytoblot, luminescence, serum-stimulated (AID 1158).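 Note: serum-stimulated A549 lung adenocarcinoma cells; signal is phosphorylated S6 detected by cytoblot immunostaining with HRP secondary.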 Particulars: A549 phospho-S6 cytoblot, 5 h, higher = more signal.
In experiment [8] the target is NADPH oxidase 2 (Homo sapiens) (UniProt P04839). The experiment in a line: NOX2-dependent H2O2 signal modulators, primary screen, NOX inhibitor project, cell-based, HEK293-NOX2, PMA-stimulated, Amplex Red fluorescence (AID 1159). Note: test concentration not given here. Particulars: 45 min, higher = more signal, called active from +8 up or from −8 down.
Experiment [9] addresses NADPH oxidase 4 (Homo sapiens) (UniProt Q9NPH5). The experiment is described as follows: NOX4-dependent H2O2 signal modulators, primary screen, NOX inhibitor project, cell-based, HEK293-NOX4, tetracycline-induced, Amplex Red fluorescence (AID 1160). Particulars: 45 min, higher = more signal, called active from +8 up or from −8 down.
Experiment [10] concerns the target NADPH oxidase 5 (Homo sapiens) (UniProt Q96PH1). The experiment in a line: NOX5-dependent H2O2 signal modulators, primary screen, NOX inhibitor project, cell-based, HEK293-NOX5, Amplex Red fluorescence (AID 1161). Particulars: HEK293-NOX5, ionomycin, 45 min, higher = more signal.

Chain of NADPH oxidase 2 (Homo sapiens) (P04839 whole entry, looked up): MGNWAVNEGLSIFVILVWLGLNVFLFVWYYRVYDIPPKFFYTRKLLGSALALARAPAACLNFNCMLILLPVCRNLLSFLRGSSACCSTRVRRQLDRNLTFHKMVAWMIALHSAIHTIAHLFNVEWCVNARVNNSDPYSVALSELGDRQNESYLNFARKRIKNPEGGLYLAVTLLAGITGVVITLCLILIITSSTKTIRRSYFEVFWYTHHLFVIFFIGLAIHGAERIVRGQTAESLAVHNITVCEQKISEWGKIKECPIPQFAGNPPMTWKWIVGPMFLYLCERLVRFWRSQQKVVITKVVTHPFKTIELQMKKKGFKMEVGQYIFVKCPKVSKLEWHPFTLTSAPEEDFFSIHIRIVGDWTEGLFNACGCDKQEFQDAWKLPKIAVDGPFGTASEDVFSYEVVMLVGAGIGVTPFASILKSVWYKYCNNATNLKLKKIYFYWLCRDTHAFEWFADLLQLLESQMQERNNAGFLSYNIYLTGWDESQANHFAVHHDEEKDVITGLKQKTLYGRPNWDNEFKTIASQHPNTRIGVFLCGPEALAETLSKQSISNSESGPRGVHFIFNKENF
Chain of NADPH oxidase 4 (Homo sapiens) (Q9NPH5 whole entry, looked up): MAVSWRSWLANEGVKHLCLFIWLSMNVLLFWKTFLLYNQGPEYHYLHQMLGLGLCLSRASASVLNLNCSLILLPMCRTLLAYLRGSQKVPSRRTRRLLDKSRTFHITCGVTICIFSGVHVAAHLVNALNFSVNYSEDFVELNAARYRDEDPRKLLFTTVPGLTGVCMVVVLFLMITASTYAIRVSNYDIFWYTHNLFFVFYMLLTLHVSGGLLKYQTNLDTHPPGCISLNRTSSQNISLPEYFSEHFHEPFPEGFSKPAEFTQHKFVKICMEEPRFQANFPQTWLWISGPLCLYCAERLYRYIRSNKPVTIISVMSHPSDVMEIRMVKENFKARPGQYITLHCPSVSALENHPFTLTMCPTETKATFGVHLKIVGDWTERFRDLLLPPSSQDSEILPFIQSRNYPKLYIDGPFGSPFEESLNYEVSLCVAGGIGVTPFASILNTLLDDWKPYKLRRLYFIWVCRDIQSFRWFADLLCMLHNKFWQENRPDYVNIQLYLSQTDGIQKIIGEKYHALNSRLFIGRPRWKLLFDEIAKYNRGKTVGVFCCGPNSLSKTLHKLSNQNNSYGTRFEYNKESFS
Chain of NADPH oxidase 5 (Homo sapiens) (Q96PH1 whole entry, looked up): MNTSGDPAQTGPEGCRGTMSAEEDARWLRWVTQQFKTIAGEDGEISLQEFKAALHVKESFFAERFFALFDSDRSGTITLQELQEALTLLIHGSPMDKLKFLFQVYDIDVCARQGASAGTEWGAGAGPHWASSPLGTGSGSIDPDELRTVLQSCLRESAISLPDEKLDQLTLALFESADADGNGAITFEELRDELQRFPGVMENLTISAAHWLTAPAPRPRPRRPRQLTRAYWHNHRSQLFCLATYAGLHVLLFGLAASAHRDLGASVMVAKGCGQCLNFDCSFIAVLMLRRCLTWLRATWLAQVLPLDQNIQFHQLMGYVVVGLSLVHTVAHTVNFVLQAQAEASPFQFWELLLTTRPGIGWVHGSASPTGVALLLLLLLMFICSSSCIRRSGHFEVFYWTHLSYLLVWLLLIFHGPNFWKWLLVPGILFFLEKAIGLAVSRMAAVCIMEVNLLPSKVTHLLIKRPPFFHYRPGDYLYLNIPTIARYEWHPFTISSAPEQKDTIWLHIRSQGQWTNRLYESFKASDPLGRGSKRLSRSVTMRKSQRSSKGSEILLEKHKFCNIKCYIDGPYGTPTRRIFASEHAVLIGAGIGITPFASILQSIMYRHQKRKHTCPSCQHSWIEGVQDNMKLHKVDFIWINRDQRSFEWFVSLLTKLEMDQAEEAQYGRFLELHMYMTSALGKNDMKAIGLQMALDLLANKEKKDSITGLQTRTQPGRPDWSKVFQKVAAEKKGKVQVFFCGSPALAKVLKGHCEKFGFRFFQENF

As for `COc1ccc(C(O)C2C=CC3C(=O)N(C)C(=O)C3N2NC(=O)OC(C)(C)C)c2ccccc12` (stereo not given), the z-score in experiment [1] is -1.17 (inactive); in experiment [3] it was 1.9 (inactive); in [4], 1.09 (inactive); in experiment [5] it was 0.0084 (inactive); in [6], 1.2 (inactive); in [7], -1.16. The results for the z-score in experiment [8], in experiment [9] and in experiment [10] were -0.674 (inactive), -1.92 (inactive) and 0.384, respectively. In [2], this compound returned a composite z-score of 0.445.
Turning to `Cc1ccc(/C=C/C=O)cc1`, the z-score in experiment [1] is 1.24 (inactive); in experiment [3] it was 0.248 (inactive); in [4], 0.0672 (inactive); in experiment [5], -0.0637 (inactive); in experiment [6] it was 0.0324 (inactive); in experiment [7], -0.139. Besides, the z-score was -0.225 (inactive) in experiment [8], -0.104 (inactive) in experiment [9] and 1.17 in [10]. The composite z-score in [2] is -0.22.
As for `C=CC[C@]1(C(=O)NCc2ccccc2)N=C(c2ccc(OCCCO)cc2)O[C@H]1c1ccccc1CN=[N+]=[N-]`, the z-score in experiment [1] was -1.21 (inactive); in experiment [3], 19.7 (active); in experiment [4] it was 2.93 (inactive); in [5], 3.16 (inactive); in experiment [6], 0.986 (inactive); in [7], -0.387. Besides, the z-score is -0.302 (inactive) in [8], 0.617 (inactive) in experiment [9] and -0.656 in experiment [10]. In experiment [2], this compound yielded a composite z-score of 0.0556.
Regarding `C=CCNC(=O)[C@@H]1[C@H]2C(=O)O[C@H](c3ccccc3)[C@H](c3ccccc3)N2[C@H](c2ccc(OCCO)cc2)[C@@]12C(=O)N(C(=O)OCCOC)c1ccc(C#CCNC(N)=O)cc12`, the z-score in experiment [1] is 1.43 (inactive); in experiment [3], 4.2 (inactive); in [4] it was 0.921 (inactive); in experiment [5], 1.47 (inactive); in [6], 0.514 (inactive); in experiment [7], 0.472. Also, the z-score in experiment [8] is 0.827 (inactive); in [9], -0.213 (inactive); in experiment [10] it was 0.0624. The compound further displayed a composite z-score in experiment [2] of 0.284.
In the case of `COCCCNC(=O)[C@@]1(Cc2ccccc2)N=C(c2ccc(OCCCO)cc2)O[C@H]1c1ccccc1CN=[N+]=[N-]`, the z-score was 0.576 (inactive) in experiment [1]; 14.3 (active) in experiment [3]; 1.83 (inactive) in [4]; 1.75 (inactive) in experiment [5]; 0.94 (inactive) in [6]; -0.443 in experiment [7]. For the same compound, the figures for the z-score in experiment [8], in [9] and in [10] were -4.56 (inactive), -0.271 (inactive) and -0.67, respectively. Besides, the composite z-score in experiment [2] amounted to 0.272.
Consider `Cc1ccc([C@H]2C(C(=O)O)=CCN2S(=O)(=O)c2ccc(C)cc2)cc1`, for which the z-score in experiment [1] is -0.813 (inactive); in [3], 1.48 (inactive); in experiment [4], 0.495 (inactive); in [5], 0.164 (inactive); in experiment [6] it was 0.291 (inactive); in experiment [7], -0.579. The results for the z-score in experiment [8], in [9] and in experiment [10] were 0.441 (inactive), -0.84 (inactive) and -1.62, respectively. Besides, the composite z-score in [2] is -0.0308.
Consider `COC(=O)[C@@]1(Cc2ccccc2)[C@H]2c3cc(C(=O)N(C)C)n(Cc4ccc(OC)c(OC)c4)c3C[C@H]2CN1C(=O)c1ccccc1`, for which the z-score in experiment [1] is -1.95 (inactive); in [3], 3.81 (inactive); in [4], 1.2 (inactive); in [5], 0.688 (inactive); in [6], 1.11 (inactive); in experiment [7] it was -0.399. The z-score in experiment [8] is -0.415 (inactive); in experiment [9], -0.865 (inactive); in experiment [10], -0.0397. For the same compound, in [2], the composite z-score was found to be 0.211.
As to `O=C1[C@@]23C=C(Br)[C@H](C[C@@H]2COC3)[C@]12CO2`, the z-score in experiment [1] is -0.508 (inactive); in experiment [3], 0.483 (inactive); in [4], -0.0352 (inactive); in [5], -0.103 (inactive); in experiment [6], -0.334 (inactive); in experiment [7] it was 0.424. The z-score is 0.447 (inactive) in experiment [8], -1.92 (inactive) in experiment [9] and -4.05 in experiment [10]. The compound further gave a composite z-score in experiment [2] of 0.151.
On to `O=C1NC(=O)C2C1C=CC(C(O)C1CC=CCC1)N2Nc1ccccn1` (stereo not given), for which the z-score in experiment [1] was -0.629 (inactive); in experiment [3] it was -0.158 (inactive); in [4], -0.0567 (inactive); in [5], 0.0677 (inactive); in [6] it was 0.288 (inactive); in experiment [7] it was -0.259. The z-score in experiment [8] is -2.27 (inactive); in experiment [9] it was -2.52 (inactive); in experiment [10], -1.61. Further, the composite z-score in experiment [2] was -0.0172.
For `COC(=O)C(CC#Cc1ccc2c(c1)[C@]1(C(=O)N2)[C@H](c2ccc(O)cc2)N2[C@H](c3ccccc3)[C@H](c3ccccc3)OC(=O)[C@H]2[C@@H]1C(=O)N1CCN(c2ncccn2)CC1)C(=O)OC`, the z-score in experiment [1] is 0.347 (inactive); in [3] it was 5.42 (inactive); in experiment [4], 0.658 (inactive); in experiment [5], 1.93 (inactive); in [6] it was 0.515 (inactive); in experiment [7], 0.355. The z-score is 1.91 (inactive) in experiment [8], 0.857 (inactive) in [9] and 1.54 in experiment [10]. In addition, the composite z-score in [2] amounted to 0.027.
`C=CC[C@@]1(C(=O)N2CCCCC2)N=C(c2ccc(OCCCO)cc2)O[C@@H]1c1ccccc1CN=[N+]=[N-]`: the z-score in [1] is 0.279 (inactive); in experiment [3] it was 26 (active); in [4], 16 (active); in experiment [5], 2.79 (inactive); in [6], 1.04 (inactive); in experiment [7], 1.32. For the same compound, the z-score in [8] is -0.935 (inactive); in experiment [9], 1.43 (inactive); in experiment [10], 1.05. Also, the composite z-score in experiment [2] came to 0.393.
As for `C=C(/C(=C/C[C@H](OC(=O)c1ccncc1)c1ccc(OCCO)cc1)c1cc(C(=O)OC)ccc1OC)C(C)C`, the z-score in [1] was 0.936 (inactive); in experiment [3], 14.5 (active); in [4] it was 1.19 (inactive); in [5], 1.29 (inactive); in experiment [6], -1.07 (inactive); in [7] it was 0.622. For the same compound, the z-score in [8] was -1.78 (inactive); in experiment [9], -0.754 (inactive); in experiment [10], -2.43. Also, the composite z-score in [2] is 0.0455.
For the compound `COC(=O)[C@@]1(Cc2ccc(OC)cc2)[C@H]2c3cc(C(=O)N4CCCC4)n(CCSCCO)c3C[C@H]2CN1C(=O)c1ccccc1`, the z-score in experiment [1] was -1.34 (inactive); in [3] it was 2.07 (inactive); in [4], 0.142 (inactive); in [5] it was -0.0464 (inactive); in [6], 0.667 (inactive); in [7] it was -0.0335. The z-score in experiment [8] is 0.354 (inactive); in experiment [9] it was -1.04 (inactive); in experiment [10] it was -0.201. The same compound had a composite z-score in experiment [2] of 0.399.
